For eleven compounds, Percent Effect results are on record in ChEMBL document CHEMBL3988442, “University of Dundee, Small-Polar-MMV Screening Library” (2021).

Common to all, as to design: scale not given: direction of the effect not stated beside the values
In experiment [1] the target is Protein translocase subunit SecA (Escherichia coli (strain K12)) (UniProt P10408). In words: Assay to Identify E. coli SecA ATPase Inhibitors. It counts as functional. The note with it: 30 µM.
The target in experiment [2] is T1, Ubiquitin-activating enzyme e1, putative (Leishmania donovani (strain BPK282A1)) (UniProt E9BSI1).
T1 sequence (whole entry): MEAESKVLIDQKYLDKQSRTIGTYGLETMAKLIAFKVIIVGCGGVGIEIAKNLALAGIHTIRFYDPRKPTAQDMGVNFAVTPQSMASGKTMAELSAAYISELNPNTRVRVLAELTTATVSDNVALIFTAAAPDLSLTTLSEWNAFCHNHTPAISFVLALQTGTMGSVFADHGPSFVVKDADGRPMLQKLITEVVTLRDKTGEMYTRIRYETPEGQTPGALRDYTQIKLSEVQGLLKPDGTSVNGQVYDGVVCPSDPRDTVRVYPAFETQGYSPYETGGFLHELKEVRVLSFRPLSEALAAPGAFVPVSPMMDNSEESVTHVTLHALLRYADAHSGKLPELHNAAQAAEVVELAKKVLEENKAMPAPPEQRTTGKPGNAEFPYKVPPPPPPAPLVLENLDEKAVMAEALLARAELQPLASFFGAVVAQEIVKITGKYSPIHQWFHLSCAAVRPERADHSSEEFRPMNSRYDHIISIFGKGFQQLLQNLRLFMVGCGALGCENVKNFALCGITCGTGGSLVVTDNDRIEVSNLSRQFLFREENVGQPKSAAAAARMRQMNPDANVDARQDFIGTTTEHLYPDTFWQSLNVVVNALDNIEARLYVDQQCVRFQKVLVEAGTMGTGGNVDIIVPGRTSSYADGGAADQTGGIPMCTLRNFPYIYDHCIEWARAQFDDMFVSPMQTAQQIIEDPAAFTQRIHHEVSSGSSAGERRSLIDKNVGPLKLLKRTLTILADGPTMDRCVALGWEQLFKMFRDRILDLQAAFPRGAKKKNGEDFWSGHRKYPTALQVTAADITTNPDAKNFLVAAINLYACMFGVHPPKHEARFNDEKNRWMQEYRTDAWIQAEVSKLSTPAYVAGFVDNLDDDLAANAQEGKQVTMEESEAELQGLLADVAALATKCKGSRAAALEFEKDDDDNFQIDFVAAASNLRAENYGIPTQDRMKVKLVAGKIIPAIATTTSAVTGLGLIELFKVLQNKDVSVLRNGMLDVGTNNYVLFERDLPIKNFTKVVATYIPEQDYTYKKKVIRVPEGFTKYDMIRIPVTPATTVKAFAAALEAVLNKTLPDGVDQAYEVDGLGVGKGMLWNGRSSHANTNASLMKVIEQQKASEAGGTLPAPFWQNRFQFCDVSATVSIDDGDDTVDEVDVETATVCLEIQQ
Briefly: Leishmania donovani Ubiquitin Activating Enzyme (LdE1). It counts as functional. Particulars: 30 µM.

For experiment [3], the target named is AMP-activated protein kinase, AMPK (Homo sapiens) (UniProt P54646+O43741+P54619+Q9UGJ0+Q9Y478+Q13131+Q9UGI9). In words: AMP-dependent Kinase enzyme assay. An in vitro enzyme assay that detects ADP turnover that is directly proportional to AMPK activity. This uses naive AMPK that is activated during the assay with MK-8722. It counts as functional. Particulars: 30 µM.

The target in experiment [4] is Sialic acid-binding Ig-like lectin 9 (Homo sapiens) (UniProt Q9Y336). Briefly: Hs-Siglec9 ALPHAscreen SOP 20170721. The note with it: 10 µM. For orientation: In Alpha technology, singlet oxygen from a donor bead excites a nearby acceptor bead.
Sialic acid-binding Ig-like lectin 9 (Homo sapiens), sequence (Q9Y336 whole entry): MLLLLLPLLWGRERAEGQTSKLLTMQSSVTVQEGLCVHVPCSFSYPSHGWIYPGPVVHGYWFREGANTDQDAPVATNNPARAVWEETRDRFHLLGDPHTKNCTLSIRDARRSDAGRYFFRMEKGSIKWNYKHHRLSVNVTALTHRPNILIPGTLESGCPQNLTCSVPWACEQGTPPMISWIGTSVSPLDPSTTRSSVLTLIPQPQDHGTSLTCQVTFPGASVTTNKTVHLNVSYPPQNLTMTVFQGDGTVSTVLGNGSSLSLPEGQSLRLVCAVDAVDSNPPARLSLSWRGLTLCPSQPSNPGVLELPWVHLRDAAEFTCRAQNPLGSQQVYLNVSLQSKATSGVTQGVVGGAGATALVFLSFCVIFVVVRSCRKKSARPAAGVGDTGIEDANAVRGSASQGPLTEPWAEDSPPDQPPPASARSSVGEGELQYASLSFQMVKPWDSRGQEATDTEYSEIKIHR
The next experiment relates to Trypanosoma cruzi. In words: Trypanosoma cruzi phosphomannomutase and mannose-1-phosphate guanylyltransferase assay. Particulars: 10 µM. In kind it is functional.
The target in experiment [5] is T2, Arginase-2, mitochondrial (Homo sapiens) (UniProt P78540).
T2 sequence (whole entry): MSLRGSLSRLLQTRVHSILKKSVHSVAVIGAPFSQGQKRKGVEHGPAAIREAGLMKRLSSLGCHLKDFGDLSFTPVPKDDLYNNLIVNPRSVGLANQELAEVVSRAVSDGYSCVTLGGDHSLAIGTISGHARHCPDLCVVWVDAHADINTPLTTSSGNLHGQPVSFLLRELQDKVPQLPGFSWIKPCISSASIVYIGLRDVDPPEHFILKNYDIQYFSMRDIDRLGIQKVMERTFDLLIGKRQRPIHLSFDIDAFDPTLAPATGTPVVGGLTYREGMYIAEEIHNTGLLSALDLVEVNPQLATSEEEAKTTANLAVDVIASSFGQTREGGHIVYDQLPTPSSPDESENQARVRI
Briefly: in vitro enzyme assay to detect the production of urea directly proportional to the activity of Arginase II. Note: in the data most compounds retested in dose-response had high values. It counts as functional. The note with it: 33.3 µM.

The target in experiment [6] is T3, Proteasome subunit beta (Trypanosoma cruzi) (UniProt O96673).
T3 sequence (whole entry): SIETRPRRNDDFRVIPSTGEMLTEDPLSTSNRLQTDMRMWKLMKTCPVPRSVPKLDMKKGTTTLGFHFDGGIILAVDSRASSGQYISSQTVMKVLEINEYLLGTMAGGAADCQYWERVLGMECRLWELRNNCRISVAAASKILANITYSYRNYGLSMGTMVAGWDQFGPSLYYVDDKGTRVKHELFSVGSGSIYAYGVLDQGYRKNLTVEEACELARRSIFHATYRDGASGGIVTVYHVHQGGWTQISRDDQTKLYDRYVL
Briefly: Trypanosoma cruzi proteasome chymotrypsin-like activity (TcProtChymo) assay. Note: in the data most compounds retested in dose-response had high values. In kind it is functional. Particulars: 9.37 µM.

The species entered for the next experiment is Homo sapiens. In words: To identify inhibition of the IFN signalling (Jak-Stat) pathway via expression of an eGFP reporter gene under the control of an IFN-stimulated response element (ISRE) containing MxA promoter. It counts as functional. The note with it: 30 µM. A general note: A reporter such as luciferase makes a cellular process visible.
Experiment [7] deals with T4, Tyrosyl-tRNA synthetase, putative (Trypanosoma cruzi (strain CL Brener)) (UniProt Q4DSP6).
T4 sequence (whole entry): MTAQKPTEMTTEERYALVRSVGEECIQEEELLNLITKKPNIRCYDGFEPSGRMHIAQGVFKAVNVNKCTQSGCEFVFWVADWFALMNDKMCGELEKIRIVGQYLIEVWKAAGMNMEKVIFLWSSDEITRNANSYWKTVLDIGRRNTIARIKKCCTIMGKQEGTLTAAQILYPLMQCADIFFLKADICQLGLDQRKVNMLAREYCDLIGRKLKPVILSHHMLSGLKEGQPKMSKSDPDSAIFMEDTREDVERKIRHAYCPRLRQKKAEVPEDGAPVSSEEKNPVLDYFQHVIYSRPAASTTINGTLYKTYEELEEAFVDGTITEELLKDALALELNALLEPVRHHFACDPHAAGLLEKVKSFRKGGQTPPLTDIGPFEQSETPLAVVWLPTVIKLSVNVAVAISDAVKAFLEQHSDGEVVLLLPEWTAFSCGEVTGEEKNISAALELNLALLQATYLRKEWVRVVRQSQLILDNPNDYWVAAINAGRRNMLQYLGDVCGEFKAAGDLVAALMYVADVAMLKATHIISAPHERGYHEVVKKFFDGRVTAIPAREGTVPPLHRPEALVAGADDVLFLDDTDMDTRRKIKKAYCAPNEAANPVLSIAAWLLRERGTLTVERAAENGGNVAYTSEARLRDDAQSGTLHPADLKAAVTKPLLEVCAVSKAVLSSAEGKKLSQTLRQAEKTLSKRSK
Briefly: Trypanosoma cruzi tyrosyl tRNA synthetase (TcYRS) _High Tyrosine SOP. Note: in the data most compounds retested in dose-response had high values. It counts as functional. Particulars: 30 µM.

Experiment [8] addresses T4, Tyrosyl-tRNA synthetase, putative (Trypanosoma cruzi (strain CL Brener)). In words: Trypanosoma cruzi tyrosyl tRNA synthetase (TcYRS) SOP. Particulars: 30 µM. It counts as functional.
Experiment [9] has as its target Chromo domain-containing protein 1 (Saccharomyces cerevisiae (strain ATCC 204508 / S288c) (Baker's yeast)) (UniProt P32657). In words: ScCHD-1 Enzyme Inhibition Assay. Note: in the data most compounds retested in dose-response had high values. It counts as functional. The note with it: 30 µM.

For some of these results: Measured potencies and affinities stand elsewhere.

Chromo domain-containing protein 1 (Saccharomyces cerevisiae (strain ATCC 204508 / S288c) (Baker's yeast)), sequence (P32657 whole entry, the tested form may be a part): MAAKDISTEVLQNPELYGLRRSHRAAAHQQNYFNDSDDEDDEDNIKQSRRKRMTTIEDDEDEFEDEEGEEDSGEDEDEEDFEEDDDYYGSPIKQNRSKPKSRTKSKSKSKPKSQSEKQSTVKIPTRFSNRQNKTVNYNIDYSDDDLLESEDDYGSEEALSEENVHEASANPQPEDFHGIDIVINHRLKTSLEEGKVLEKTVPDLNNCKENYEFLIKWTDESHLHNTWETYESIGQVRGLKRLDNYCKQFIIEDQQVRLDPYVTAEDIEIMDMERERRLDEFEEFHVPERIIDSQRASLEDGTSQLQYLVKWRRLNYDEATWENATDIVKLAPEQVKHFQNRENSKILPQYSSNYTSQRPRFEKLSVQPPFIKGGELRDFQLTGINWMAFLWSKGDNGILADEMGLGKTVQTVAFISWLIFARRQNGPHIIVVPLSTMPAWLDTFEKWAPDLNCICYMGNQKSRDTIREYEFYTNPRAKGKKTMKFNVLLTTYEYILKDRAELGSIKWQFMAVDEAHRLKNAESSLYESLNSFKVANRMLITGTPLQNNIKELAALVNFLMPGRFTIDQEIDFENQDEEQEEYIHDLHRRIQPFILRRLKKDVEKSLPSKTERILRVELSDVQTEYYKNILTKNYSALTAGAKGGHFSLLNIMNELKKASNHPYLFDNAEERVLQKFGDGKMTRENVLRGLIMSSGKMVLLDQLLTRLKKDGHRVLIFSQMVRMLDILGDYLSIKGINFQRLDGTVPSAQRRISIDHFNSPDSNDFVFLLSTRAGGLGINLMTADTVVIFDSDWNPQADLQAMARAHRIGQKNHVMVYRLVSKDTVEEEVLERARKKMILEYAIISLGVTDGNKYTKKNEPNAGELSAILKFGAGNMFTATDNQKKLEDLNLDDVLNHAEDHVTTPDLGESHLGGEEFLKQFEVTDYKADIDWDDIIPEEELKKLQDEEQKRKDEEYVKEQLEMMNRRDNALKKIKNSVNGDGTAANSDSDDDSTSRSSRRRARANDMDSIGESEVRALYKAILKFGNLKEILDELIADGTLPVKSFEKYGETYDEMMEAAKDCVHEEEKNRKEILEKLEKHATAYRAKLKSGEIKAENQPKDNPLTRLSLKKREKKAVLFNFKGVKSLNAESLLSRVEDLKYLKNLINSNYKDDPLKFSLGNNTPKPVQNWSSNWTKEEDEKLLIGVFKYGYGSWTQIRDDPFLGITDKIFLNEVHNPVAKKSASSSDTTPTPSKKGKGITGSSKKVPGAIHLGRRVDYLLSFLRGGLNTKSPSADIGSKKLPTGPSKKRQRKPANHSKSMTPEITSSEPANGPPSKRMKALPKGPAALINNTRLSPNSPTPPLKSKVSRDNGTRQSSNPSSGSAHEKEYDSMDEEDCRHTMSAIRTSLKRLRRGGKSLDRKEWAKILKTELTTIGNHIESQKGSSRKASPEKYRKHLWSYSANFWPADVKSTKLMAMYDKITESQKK
Protein translocase subunit SecA (Escherichia coli (strain K12)), sequence (P10408 whole entry): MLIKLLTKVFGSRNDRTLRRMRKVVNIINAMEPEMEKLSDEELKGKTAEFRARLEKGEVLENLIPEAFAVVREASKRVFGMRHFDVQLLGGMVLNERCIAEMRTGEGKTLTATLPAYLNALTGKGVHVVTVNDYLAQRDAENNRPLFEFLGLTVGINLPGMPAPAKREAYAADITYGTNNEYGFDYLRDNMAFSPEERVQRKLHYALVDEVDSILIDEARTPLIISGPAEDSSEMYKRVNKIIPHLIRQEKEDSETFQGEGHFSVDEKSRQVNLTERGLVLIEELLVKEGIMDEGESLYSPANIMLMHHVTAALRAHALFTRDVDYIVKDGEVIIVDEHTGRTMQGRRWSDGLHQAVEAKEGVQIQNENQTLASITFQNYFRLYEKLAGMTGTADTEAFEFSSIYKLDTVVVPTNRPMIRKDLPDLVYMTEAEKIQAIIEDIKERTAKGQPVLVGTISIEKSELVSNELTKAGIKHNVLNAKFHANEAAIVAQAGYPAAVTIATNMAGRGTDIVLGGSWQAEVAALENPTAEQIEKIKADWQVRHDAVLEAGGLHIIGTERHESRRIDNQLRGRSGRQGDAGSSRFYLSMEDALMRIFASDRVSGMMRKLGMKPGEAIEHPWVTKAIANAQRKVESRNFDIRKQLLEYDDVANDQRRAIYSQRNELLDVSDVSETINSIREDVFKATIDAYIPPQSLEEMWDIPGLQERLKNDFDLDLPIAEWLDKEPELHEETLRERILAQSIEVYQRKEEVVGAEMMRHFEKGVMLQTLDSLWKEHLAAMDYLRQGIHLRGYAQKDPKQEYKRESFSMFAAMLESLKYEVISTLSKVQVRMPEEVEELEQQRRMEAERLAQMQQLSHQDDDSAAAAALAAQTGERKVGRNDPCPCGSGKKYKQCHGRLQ

`O=C(NCCNc1ncccn1)N1CCSCC1`: the Percent Effect in experiment [1] is -0.808%; in experiment [2], 13.5%; in experiment [3], -7.4%; in experiment [4], 9.38%; in the experiment with Trypanosoma cruzi it was 3.87%; in experiment [5], -5.21%. Moreover, the Percent Effect was 7.39% in experiment [6]; 11.3% in the experiment listed under Homo sapiens; 5.42% in experiment [7]; 16.1% in [8]; -9.99% in [9].
As for `Cc1nn(C)cc1CN1CCC(C2Nc3ccccc3S(=O)(=O)N2)CC1` (stereo unspecified), the Percent Effect in experiment [1] was -3.36%; in experiment [2] it was 6.76%; in experiment [3], 11.9%; in [4], 2.59%; with Trypanosoma cruzi, -1.78%; in [5], 0.232%. Further, the Percent Effect in experiment [6] was 7.49%; in the experiment listed under Homo sapiens, -1.1%; in experiment [7], 6.45%; in [8], 14.3%; in [9], -9.41%.
Turning to `CCc1nc(CC(=O)N2CCn3c(nnc3C(F)(F)F)C2)cs1`, the Percent Effect in experiment [1] was -2.58%; in experiment [2], 0%; in experiment [3], 6.61%; in experiment [4], 5.79%; in the experiment on Trypanosoma cruzi it was 0.564%; in experiment [5], 4.98%. Moreover, the Percent Effect in [6] was 3.17%; in the experiment filed under Homo sapiens it was -25.8%; in [7] it was -0.49%; in [8], 0%; in experiment [9], -6.79%.
In the case of `CC(=O)NCC1CCN(C(=O)c2csc(-c3ccc(C)cc3C)n2)CC1`, the Percent Effect was -3.29% in [1]; 13.5% in experiment [2]; 1.21% in experiment [3]; 1.58% in experiment [4]; 1.58% in the experiment with Trypanosoma cruzi; 0.554% in experiment [5]. The Percent Effect in experiment [6] was 4.49%; in the experiment listed under Homo sapiens, 35.7%; in experiment [7], 7.92%; in experiment [8] it was 23.2%; in [9], 0.867%.
On to `Clc1snnc1CN1CCCC(Cn2cncn2)C1` (stereo unspecified), for which the Percent Effect was -1.77% in experiment [1]; 17.7% in experiment [2]; -3.42% in experiment [3]; -8.68% in experiment [4]; 1.98% in the experiment on Trypanosoma cruzi; -1.52% in [5]. Moreover, the Percent Effect in [6] was 18.6%; in the experiment filed under Homo sapiens it was 6.4%; in [7], 10.3%; in [8], 29.1%; in experiment [9] it was -10.8%.
For the compound `O=C(c1cccc(Cl)c1)N1CCCn2c(CN3CCCCC3)nnc2C1`, the Percent Effect in experiment [1] was -9.25%; in [2], 8%; in [3], -3.61%; in [4], 1.72%; in the experiment on Trypanosoma cruzi, -6.3%; in [5], -2.1%. Moreover, the Percent Effect in [6] is 0.441%; in the experiment listed under Homo sapiens, 10.4%; in experiment [7], 4.25%; in experiment [8], 3.85%; in [9], -2.51%.
Regarding `CC1CN(C(=O)CN(Cc2ccco2)C2CC2)CCO1` (stereo unspecified), the Percent Effect in [1] was -2.04%; in [2], 0%; in [3], 2.98%; in experiment [4], -1.26%; with Trypanosoma cruzi, -3.62%; in experiment [5], 4.84%. In addition, the Percent Effect in experiment [6] was 0.242%; in the experiment filed under Homo sapiens, 22.1%; in [7], 1.91%; in experiment [8] it was 2.35%; in experiment [9], -8.2%.
`CC1CCN(C(=O)CN(Cc2ccco2)C2CC2)CC1`: the Percent Effect in experiment [1] is -1.66%; in [2], 2.6%; in [3], 6.73%; in experiment [4], 0.322%; with Trypanosoma cruzi it was 6.95%; in experiment [5] it was -1.47%. For the same compound, the Percent Effect is 7.84% in experiment [6]; 3.81% in the experiment filed under Homo sapiens; 1.91% in experiment [7]; 7.06% in [8]; -5.98% in experiment [9].
Turning to `CCC1CN(CC(=O)N2CCC2)CCN1CCOC` (stereo unspecified), the Percent Effect was -2.71% in experiment [1]; 13.5% in experiment [2]; -12.7% in experiment [3]; 13.2% in [4]; 3.49% with Trypanosoma cruzi; -8.82% in [5]. The Percent Effect is 7.03% in [6]; 1.78% in the experiment listed under Homo sapiens; 8.37% in experiment [7]; 28.4% in [8]; -9.71% in experiment [9].
Turning to `O=C(c1cnc(C2CC2)s1)N1CCCC(n2cccn2)C1` (stereo unspecified), the Percent Effect was -2.59% in experiment [1]; 8.11% in experiment [2]; -1.44% in [3]; -0.959% in experiment [4]; -7.26% in the experiment with Trypanosoma cruzi; -5.61% in experiment [5]. Moreover, the Percent Effect in experiment [6] is 1.26%; in the experiment listed under Homo sapiens, 21%; in [7], 6.4%; in experiment [8], 11.1%; in experiment [9], -5.53%.
With `COCCO[C@H]1CCN(Cc2cccs2)[C@H]1Cc1cccnc1`, the Percent Effect in experiment [1] was -3.38%; in experiment [2], 0%; in experiment [3], -12.3%; in experiment [4], 20.5%; with Trypanosoma cruzi it was 6.35%; in experiment [5] it was -1.24%. The Percent Effect in [6] is 11.6%; in the experiment listed under Homo sapiens, 0.814%; in experiment [7], 3.23%; in experiment [8], 6.17%; in experiment [9], -1.24%.
